In the library only some 8% were active in any assay of this set; here they are far more common.
HT1080 IDH1KD tx – toxicity to HT-1080 IDH1 knockdown cells (counter line). Potency, µM (highest dose often 46.1 µM), inactives show at the highest dose activity, negative = toxicity, hits mostly cytotoxic. 360,000 tested, 2% active. HT-1080 IDH1 knockdown viability, ATP luminescence, 48 h;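 note: 0% = DMSO wells and -100% = cell-free medium wells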
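Cytotoxicity counter-line: IDH1KD HT-1080, 48 h, CellTiter-Glo. Curves classed by r2, magnitude and activity.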
HT1080NT lethal – kills 2HG-producing HT-1080-NT fibrosarcoma cells; HT-1080-NT fibrosarcoma viability, CellTiter-Glo ATP luminescence, 48 h; Potency, µM (doses to about 46.1 µM), for inactives: top-dose activity, negative = less viability, hits mostly cytotoxic; 360,000 tested, 1.6% active;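 note: NT is the 2HG producing partner of a matched IDH1 knockdown line; 0% = DMSO-treated cells and -100% = media-only wells without cells; nearly all actives have a fitted effect of over 55% in size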
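Toxicity toward the 2HG-producing NT line was scored as %Activity, normalised to DMSO and no-cell wells, from CellTiter-Glo luminescence after 48 hours' treatment.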
MCF10A rereplic – DNA re-replication induction in MCF 10a cells | MCF 10A DNA re-replication, Hoechst nuclear intensity, 48 h | Potency, µM (highest dose often 46.1 µM), without a hit: at the highest dose activity, positive = re-replication, usual class: activators | 350,000 tested, 2.9% active; note: % of control where 0% means no effect; nearly all actives have a fitted effect of over 50% in size
SW480 rereplic – DNA re-replication induction in SW480 cells. SW480 DNA re-replication, Hoechst DNA content imaging, 48 h. Potency, µM (highest dose often 46.1 µM), for the others: at the highest dose re-replication activation, hits mostly activators. 340,000 tested, 1.8% active. AID 624297; note: % of control where 0% means no effect; nearly all actives have a fitted effect of over 55% in size
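DNA re-replication was detected as more nuclei of elevated Hoechst intensity after 48 hr exposure to compound (23 nL pinned per well of 250 cells).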
KB-V1 cytotox – kills drug-selected multidrug resistant KB-V1 cells. KB-V1 MDR cells viability, CellTiter-Glo, 72 h. AID 1347076. Potency, µM (titrated, usually from 46.1 µM), hits mostly cytotoxic. 400,000 tested, 3.4% active; note: % is set by controls: 0 for no effect and ±100 for the full control effect; nearly all actives have a fitted effect of over 60% in size
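Cytotoxicity toward P-gp-expressing KB-V1 cells was determined as loss of CellTiter-Glo luminescence after 72 h at 37 degrees C. Compounds were tested in quantitative HTS format across a concentration range, with curves fitted to normalized data.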
KB-3-1 cytotox – kills parental KB-3-1 adenocarcinoma cells; KB-3-1 viability, CellTiter-Glo ATP luminescence, 72 h; Potency, µM (top dose mostly 46.1 µM), most hits filed as cytotoxic; AID 1347075; 400,000 tested, 1.4% active; note: % is set by controls: 0 for no effect and ±100 for the full control effect; nearly all actives have a fitted effect of over 60% in size
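Here the drug-naive KB-3-1 line serves as comparator for MDR sub-line selectivity; cells received compound titrations, 72 h at 37 °C, then CellTiter-Glo readout.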
* hit, by the source's call; i = inactive; ? = inconclusive; · = not tested or not shown; [ ] = remark or other dose. Calls come from the whole dose curve; as a rule, active = well fitted curve in the direction sought with a large enough effect; inconclusive = small, poorly fitted or top-dose-only effect, or another doubt; inactive = no such curve, though single readings can be large; an effect the other way counts as inactive or inconclusive. Potency is the fitted concentration of half-maximal effect.

SMILES	HT1080 IDH1KD tx	HT1080NT lethal	MCF10A rereplic	SW480 rereplic	KB-V1 cytotox	KB-3-1 cytotox
O=C(Nc1ccc(Cc2ccncc2)cc1)C1CCC(N2C(=O)C3C4C=CC(C4)C3C2=O)CC1 (configuration not stated)	1.5%	?	-11.3%	-9.3%	?	i
Cn1c(=O)c(=O)n(C)c2cc(N3CCCCC3)c(NS(=O)(=O)c3ccc(Br)cc3)cc21	-11.1%	-1.1%	-0.6%	7.31µM*	i	i
Cc1ccc(-n2c(C)nc3c(cnn3-c3ccccc3Cl)c2=O)cc1C	-0.8%	16.9%	0.5%	2.6%	20.6µM*	?
CNc1nc(N2CCc3ccccc32)ncc1F	-8.1%	10.3%	-2.2%	-0.9%	1.64µM*	?
Cn1cnc([N+](=O)[O-])c1Cl	11.6%	12.1%	?	-12.7%	i	i
CCc1c(C)sc2nc(C(C)C)nc(SCC(=O)N3CCc4ccccc4C3)c12	9.1%	1.0%	0.0%	1.3%	i	i
Cc1ccc(OCC(=O)N2CCc3ccccc32)c([N+](=O)[O-])n1	17.6%	18.5%	2.7%	-7.0%	i	23.1µM*
CSc1ccc(OC2CCN(Cc3ccccc3)CC2)cc1	-6.3%	-0.1%	?	?	16.4µM*	i
CS(=O)(=O)N1CCN(c2ccccc2NC(=O)c2ccc3ccccc3c2)CC1	-7.4%	-19.5%	11.6%	-2.0%	i	i
C#CCNC(=O)C1=C[C@H](c2ccc(C(F)(F)F)cc2)C[C@H](OCc2ccc(CO)cc2)O1	5.2%	0.6%	4.11µM*	?	i	i
O=C(NC(=S)NCCC1=CCCCC1)c1ccco1	2.7%	8.7%	-6.4%	1.3%	?	i
CCOC(=O)CSc1nc2ccccc2c(=O)n1-c1ccc(C)cn1	0.0%	8.6%	-18.6%	0.5%	i	i
Clc1ccc(CSc2nnc(-c3c[nH]c4ccccc34)o2)cc1	?	?	20.6µM*	0.8%	?	i
O=C(CCC1CCCC1)Nc1ccc(C(=O)NCc2cccnc2)cc1	6.51µM*	5.17µM*	?	7.0%	i	i
Oc1cccc2ccc(/C=C/c3ccccc3Cl)nc12	-28.1%	-9.6%	12.8%	?	i	i
CCn1c(SCC(=O)Nc2nnc(C)s2)nc2c(c1=O)SC(C)C2 (configuration not stated)	0.2%	2.9%	2.2%	0.0%	i	i
Cc1ccc(NC2=C(Cl)C(=O)OC2OC(=O)c2ccco2)cc1 (configuration not stated)	10µM*	?	?	20.6µM*	i	i
CN1CCN(c2nc(NCc3ccco3)nc(N)c2[N+](=O)[O-])CC1	9.9%	7.8%	?	13µM*	i	i
NC(=O)CN1N=C(c2cc(Cl)sc2Cl)CSC1=O	-9.4%	-2.8%	8.4%	-9.8%	i	i
COc1ccc(-c2nc(CSCC(=O)N3CCN(c4cccc(C)c4)C(C)C3)c(C)o2)cc1OC (configuration not stated)	-14.7%	-10.1%	17.1%	?	?	i
O=C(Nc1nc(-c2cccs2)c(-c2cccs2)s1)C1(c2ccccc2)CC1	-10.8%	0.0%	20.6µM*	5.5%	18.4µM*	i
CNC(=O)/C(C#N)=C/c1cn(CC(=O)OC)c2ccccc12	11.3%	9.3%	?	-47.1%	i	i
CCOc1ccc(N(CC(=O)NC2CCCCC2)C(=O)CNC(=O)c2cccs2)cc1	3.2%	5.1%	2.5%	19.2%	?	i
CCOC(=O)c1c(NC(=O)CSc2nc3ccccc3s2)sc(C(C)=O)c1C	-3.2%	?	3.4%	-2.3%	20.6µM*	i
CC1CCCC(NC(=O)CC2Nc3ccccc3NC2=O)C1C (configuration not stated)	0.4%	-3.2%	6.1%	-55.3%	16.4µM*	i
SMILES	HT1080 IDH1KD tx	HT1080NT lethal	MCF10A rereplic	SW480 rereplic	KB-V1 cytotox	KB-3-1 cytotox
Cc1ccc2nc(SCC(=O)N3CCC(C)CC3)nc(=O)n2c1	2.2%	2.2%	-5.6%	-10.6%	18.4µM*	i
CCCN1C(=O)/C(=C\c2ccncc2)SC1=Nc1ccccc1	-13.1%	-11.3%	?	-9.0%	?	i
O=C(CCCn1c(=O)c2sccc2n(CC(=O)NCc2ccco2)c1=O)NCc1ccco1	5.6%	1.4%	-2.3%	0.8%	i	i
O=C(NC1CC1)C1CCN(C2CCN(C(=O)c3ccc(C(F)(F)F)cc3)CC2)CC1	12.9%	9.6%	3.5%	-19.1%	i	i
Cc1c(N2C(=O)/C(=C/c3ccccc3)SC2=S)c(=O)n(-c2ccccc2)n1C	?	?	18.7%	-0.8%[9.22 µM]	i	i
CN(CC(=O)Nc1ccc(Cl)c(Cl)c1)CC(=O)N1CCc2ccccc21	?	?	·	·	i	i
COc1cc(CSc2nnnn2-c2ccc(C)cc2)cc(OC)c1OC	-0.2%	?	-9.9%	6.0%	2.06µM*	10.3µM*
Cc1ccc(Cl)cc1NC(=O)CN1C(=O)NC2(CCCCCC2)C1=O	-2.2%	-9.5%	1.1%	-1.4%	20.6µM*	i
O=C1Nc2ccccc2Oc2cc([N+](=O)[O-])cc(Oc3ccccc3)c21	-11.8%	-0.7%	?	15.5%	i	i
Cc1ccc(NC(=S)NNC(=O)c2nnn(-c3ccccc3)c2C)cc1	-4.2%	-13.3%	-75.2%	71.2%	20.6µM*	i
CNC(=O)[C@@H]1C[C@H]1[C@@H](NC(=O)OCc1ccccc1)c1ccccc1	9.4%	11.8%	-0.9%	-1.3%	i	i
COc1ccccc1NC(=S)NCC1CCCCC1	-8.0%	-0.8%	?	9.2µM*	i	i
COc1ccc(C(O)Cn2ccsc2=NC(C)=O)cc1 (configuration not stated)	11.6µM*	?	?	?	?	?
N/C(=N\NC(=O)c1ccc(F)cc1)c1cc2ccccc2oc1=O	-7.7%	-17.0%	-2.9%	0.7%	i	i
